Compound activity: PubChem, National Center for Advancing Translational Sciences (NCATS)
Only some compounds are listed: those with a hit (about 21% of all), similar ones and a draw of the others.
Pf growth 96h = P. falciparum growth inhibition at 96 hour, primary screen for plastid delayed-death inhibitors. P. falciparum luciferase reporter growth, 96 h. Potency, µM (highest dose often 28.7 µM), for the others: at the highest dose activity change, negative = inhibition, hits mostly inhibitors. 320,000 compounds, 6.9% hits. AID 504834; further: potency means the concentration at half of the fitted maximal effect; on the % scale 0 is the no-effect control and ±100 the full control effect
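Plates of compound plus infected erythrocytes (2% hematocrit, 0.05% parasitemia final) incubate 96 hours, 37 C, 5% CO2. Detection reagent added; reduced luminescence from the parasites' luciferase reporter flags inhibition.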
SARS PLP yeast = SARS-CoV PLP inhibition in yeast | S. cerevisiae expressing SARS-CoV PLpro, growth rescue | Potency, µM (doses to about 32.9 µM), for the others: at the top dose activity, positive = growth rescue, most hits filed as activators | 330,000 compounds, 0.19% hits | AID 485353; calls by dose curve; further: potency means the concentration at half of the fitted maximal effect; 0% is about no effect; nearly all actives have a fitted effect of over 55% in size
NS1 inh = influenza NS1 inhibition; Potency, µM (top dose mostly 46.1 µM), without a hit: top-dose activity, positive = more growth; 270,000 compounds, 0.4% hits; AID 2326; calls by dose curve; further: potency means the concentration at half of the fitted maximal effect; actives are rising curves; nearly all actives have a fitted effect of over 50% in size
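In this qHTS, NS1 from influenza A is expressed in budding yeast, where it slows growth. Cells are switched from glucose to 2% galactose medium (pH 6.0, -URA), treated with compound, and growth recovery is read at OD600.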
Pf growth 48h = P. falciparum growth inhibition at 48 hours (one generation) | 310,000 compounds, 5.9% hits | P. falciparum luciferase growth in erythrocytes, 48 h | Potency, µM (doses to about 28.7 µM), for inactives: at the highest dose activity change, negative = inhibition, most hits filed as inhibitors; further: potency means the concentration at half of the fitted maximal effect; on the % scale 0 is the no-effect control and ±100 the full control effect
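Erythrocytes infected with P. falciparum carrying an integrated firefly luciferase reporter (2% hematocrit, 0.1% parasitemia final) were exposed to compounds in RPMI 1640 with 0.5% Albumax at 37 C, 5% CO2. Growth inhibition was scored as reduced luminescence.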
Shiga toxin inh = inhibitors of Shiga toxin in Vero cells. Vero cells, Shiga toxin protein synthesis inhibition reporter. inhibition, % at 38.7 µM. 290,000 compounds, 9.2% hits. AID 2315; in the data active means inhibition mostly above about 28%, no sharp cut-off; inactive means mostly below about 43%; further: 0% is about no effect
CHX counter = counter-screen for Shiga toxin inhibitors: cycloheximide protein synthesis inhibition | cell reporter, cycloheximide protein synthesis inhibition counterscreen | max response, % | 300,000 compounds, 12% hits | AID 2314; in the data active means max response mostly above about 13%, no sharp cut-off; inactive means mostly below about 14%; further: read at 38.3 µM for the half of the compounds with a filed dose; 0% is about no effect
Starred values were filed as active, the others as inactive; ? = inconclusive; nt = not tested or not shown; + = active, no number. Unless noted, the call rests on the fitted dose curve; in most records, active means well fitted inhibition curve with a large enough effect; inconclusive means small, poorly fitted or top-dose-only effect, or another doubt; inactive means no such curve, though single readings can be large or run the other way.

SMILES	Pf growth 96h	SARS PLP yeast	NS1 inh	Pf growth 48h	Shiga toxin inh	CHX counter
COc1ccc(N2CCN(C(=O)NCc3cccc(OC)c3)CC2)cc1	38%	-3%	2%	6%	-6	-3
Cc1cccc(C(=O)Nc2ccc(NC(=O)Cc3ccc(Cl)cc3)cc2)c1	12µM*	9%	7%	16%	-6	-3
C[C@@H]1O[C@@H](OCCC(=O)O)[C@H](O)C[C@H]1O	nt	0%	nt	nt	nt	nt
CCOC(=O)C1=c2s/c(=C\c3ccncc3)c(=O)n2C(N)=C(C(=O)OC)C1c1ccncc1 (stereo unspecified)	6%	3%	nt	-7%	-14	0
Cc1ccc(O)c(C(=O)c2cnc3c(c2)CN(C)C(=O)N3)c1	nt	-1%	10%	?	-9	2
Nc1cnc(CNc2ccccc2Cl)cn1	35%	-2%	2%	51%	32*	14
C/C(=N\NC(=O)c1csc(C)c1C)c1ccc(Cl)s1	nt	-8%	6%	69%	72*	33*
CC(C)Cn1cnc2c1c(=O)[nH]c(=O)n2Cc1ccccc1	?	2%	-2%	-8%	-11	-3
Cn1c(=O)c(C(=O)CSc2nncs2)c(N)n(Cc2ccccc2)c1=O	nt	2%	3%	?	-13	-4
COc1ccc(C)cc1NC(=O)CNC(C)C(=O)Nc1ccc(C(C)=O)cc1 (stereo unspecified)	?	1%	-6%	-9%	-7	-1
Cc1cc2nn(-c3ccc(F)cc3)nc2cc1N	?	3%	?	-35%	nt	58*
O=Nc1c(O)[nH]c2ccccc12.[Cu].[O-]/N=C1/C(=[OH+])Nc2ccccc21	nt	nt	-6%	nt	nt	nt
Cc1cccc(C)c1OCC(O)CNS(=O)(=O)c1ccccc1C(=O)N1CCCCC1 (stereo unspecified)	12µM*	22%	-8%	?	-6	-1
COC(=O)c1ccc2c(c1)SC1=C(CCCC1=O)N2	?	11%	4%	?	+	21*
COc1ccc(C(=O)N/N=C(\C)CC(=O)Nc2ccc3c(c2)OCO3)cc1	14%	0%	-6%	-1%	55*	37*
O=C(COC(=O)C(Cc1ccccc1)NC(=O)c1ccccc1)c1ccccc1 (stereo unspecified)	41%	16%	13%	-3%	37*	24*
COc1ccc(-c2cc(C(=O)N3CCCCC3)c3ccccc3n2)cc1	-84%	-13%	nt	5%	nt	nt
CCCC[n+]1c(-c2ccc(Cl)cc2Cl)csc1Nc1ccccc1	1.7µM*	-71%	-27%	3.7µM*	24	18
NC1=NC[C@@H](Cc2ccc(O)cc2)N1CCCCC1CCCCC1	1.2µM*	-1%	-1%	1.9µM*	-2	-5
Cc1csc(C(=O)NN)c1N(C)C	1%	-1%	1%	2%	74*	32*
CC(C)CC(=O)Nc1ccc(-c2nc3ccccc3c(=O)[nH]2)cc1	352%	2%	3%	235%	73*	32*
Cc1ccc(CSc2nc3ccccc3c(=O)n2C)cc1	-13%	0%	-3%	-20%	-5	1
CCN(C(=O)c1ccc2c(=O)n3c(nc2c1)CCCCC3)c1ccccc1C	?	2%	8%	-16%	-10	-3
COc1cc(OC)c(N(C)C(=O)c2cn(C)c(=O)c3cc(OC)c(OC)cc23)cc1Cl	23%	2%	-6%	nt	-3	-1
CCC(CO)Oc1cc(NCc2ccccn2)c2ncn(C(C)C)c2c1 (stereo unspecified)	nt	4%	nt	nt	nt	nt
CCNC(=O)NC(=O)COC(=O)CCCc1nc2ccccc2s1	-26%	-1%	nt	19%	3	9
COc1ccccc1N(CC(=O)NCc1ccco1)C(=O)CCC(=O)Nc1ccccn1	0%	-11%	4%	?	8	16
